Data on eight sequences can be found in publication PMC11006913.

Test in all cases: PBM; 200 nM protein, PBS
Settings in all cases: dsDNA, one strand shown

Assay [1] deals with SHOX (Homo sapiens, UniProt O15266 103-189).
Assay [2] addresses PRRX1 (Homo sapiens, UniProt P54821 80-166, F113S).
The target in assay [3] is SHOX (Homo sapiens, UniProt O15266 103-189, R173C).
For assay [4], the target named is PRRX1 (Homo sapiens, UniProt P54821 80-166).
Assay [5] addresses T1, PAX4 (Homo sapiens, UniProt O43316 9-242, R200K).
T1 sequence: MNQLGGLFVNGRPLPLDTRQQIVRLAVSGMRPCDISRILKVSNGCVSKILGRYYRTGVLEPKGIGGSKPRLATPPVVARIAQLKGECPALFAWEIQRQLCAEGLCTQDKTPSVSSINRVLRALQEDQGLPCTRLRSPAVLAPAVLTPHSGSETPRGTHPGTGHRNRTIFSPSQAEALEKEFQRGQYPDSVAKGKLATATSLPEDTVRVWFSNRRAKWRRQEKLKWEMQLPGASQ

The target of assay [6] is T2, PAX4 (Homo sapiens, UniProt O43316 9-242).
T2 sequence: T1 sequence with K192R

For assay [7], the target named is MSX2 (Homo sapiens, UniProt P35548 130-214, R199I).
Chain of MSX2 (Homo sapiens, UniProt P35548 130-214, R199I) (P35548 130-214 R199I): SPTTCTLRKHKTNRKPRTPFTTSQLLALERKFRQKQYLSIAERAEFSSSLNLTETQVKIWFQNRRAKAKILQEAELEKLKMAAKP
For assay [8], the target named is ALX1 (Homo sapiens, UniProt Q15699 118-204, L144V).
Chain of ALX1 (Homo sapiens, UniProt Q15699 118-204, L144V) (Q15699 118-204 L144V): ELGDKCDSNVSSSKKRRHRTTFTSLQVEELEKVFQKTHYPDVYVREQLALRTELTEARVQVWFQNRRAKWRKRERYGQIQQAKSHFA
For assay [9], the target named is T3, PAX4 (Homo sapiens, UniProt O43316 9-242, R200Q).
T3 sequence: T1 sequence with K192Q

In another assay the target is PITX2 (Homo sapiens, UniProt Q99697 72-157).
Assay [10] has as its target ALX1 (Homo sapiens, UniProt Q15699 118-204, L144R).
Assay [11] concerns the target T4, PAX4 (Homo sapiens, UniProt O43316 9-242, F177V).
T4 sequence: T1 sequence with F169V, K192R

Assay [12] concerns the target MSX2 (Homo sapiens, UniProt P35548 130-214).
Assay [13] has as its target T5, PAX4 (Homo sapiens, UniProt O43316 9-242, F177Y).
T5 sequence: T1 sequence with F169Y, K192R

Assay [14] addresses MSX2 (Homo sapiens, UniProt P35548 130-214, F161Y).
Assay [15] deals with T6, PAX4 (Homo sapiens, UniProt O43316 9-242, R227W).
T6 sequence: T1 sequence with K192R, R219W

In assay [16] the target is ALX1 (Homo sapiens, UniProt Q15699 118-204).
Chain of ALX1 (Homo sapiens, UniProt Q15699 118-204) (Q15699 118-204): as the sequence (Q15699 118-204 L144V) above, with V27L counted along it
Assay [17] concerns the target ALX3 (Homo sapiens, UniProt O95076 139-225).
The target in assay [18] is HOXC10 (Homo sapiens, UniProt Q9NYD6 254-340).
Chain of HOXC10 (Homo sapiens, UniProt Q9NYD6 254-340) (Q9NYD6 254-340): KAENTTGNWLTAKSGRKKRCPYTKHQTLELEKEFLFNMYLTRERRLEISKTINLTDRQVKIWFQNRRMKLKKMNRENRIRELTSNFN
Assay [19] addresses HOXC10 (Homo sapiens, UniProt Q9NYD6 254-340, K271E).
In assay [20] the target is ALX3 (Homo sapiens, UniProt O95076 139-225, N203Q).
Chain of ALX3 (Homo sapiens, UniProt O95076 139-225, N203Q) (O95076 139-225 N203Q): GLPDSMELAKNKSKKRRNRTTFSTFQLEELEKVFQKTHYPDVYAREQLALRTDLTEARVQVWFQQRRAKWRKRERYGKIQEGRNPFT
The target of assay [21] is ALX3 (Homo sapiens, UniProt O95076 139-225, L168Q).
Chain of ALX3 (Homo sapiens, UniProt O95076 139-225, L168Q) (O95076 139-225 L168Q): as the sequence (O95076 139-225 N203Q) above, with L30Q, Q65N counted along it
The target in assay [22] is ALX3 (Homo sapiens, UniProt O95076 139-225, L168V).
Chain of ALX3 (Homo sapiens, UniProt O95076 139-225, L168V) (O95076 139-225 L168V): as the sequence (O95076 139-225 N203Q) above, with L30V, Q65N counted along it
Assay [23] concerns the target ALX3 (Homo sapiens, UniProt O95076 139-225, N203S).
Assay [24] has as its target HOXB9 (Homo sapiens, UniProt P17482 171-250).
Assay [25] deals with HOXB9 (Homo sapiens, UniProt P17482 171-250, R186Q).
Chain of HOXB9 (Homo sapiens, UniProt P17482 171-250, R186Q) (P17482 171-250 R186Q): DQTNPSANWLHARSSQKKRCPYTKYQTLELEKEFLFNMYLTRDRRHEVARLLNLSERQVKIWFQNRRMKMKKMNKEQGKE

Where a chain is given by its changes, count along the chain named.

Chain of ALX1 (Homo sapiens, UniProt Q15699 118-204, L144R) (Q15699 118-204 L144R): as the sequence (Q15699 118-204 L144V) above, with V27R counted along it
Chain of SHOX (Homo sapiens, UniProt O15266 103-189) (O15266 103-189): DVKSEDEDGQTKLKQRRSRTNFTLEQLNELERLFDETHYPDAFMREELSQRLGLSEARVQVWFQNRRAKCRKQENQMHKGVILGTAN
Chain of SHOX (Homo sapiens, UniProt O15266 103-189, R173C) (O15266 103-189 R173C): as the sequence (O15266 103-189) above, with R71C counted along it
Chain of PRRX1 (Homo sapiens, UniProt P54821 80-166) (P54821 80-166): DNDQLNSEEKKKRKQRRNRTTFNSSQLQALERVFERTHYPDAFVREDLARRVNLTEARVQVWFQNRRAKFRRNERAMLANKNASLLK
Chain of PRRX1 (Homo sapiens, UniProt P54821 80-166, F113S) (P54821 80-166 F113S): as the sequence (P54821 80-166) above, with F34S counted along it
Chain of HOXC10 (Homo sapiens, UniProt Q9NYD6 254-340, K271E) (Q9NYD6 254-340 K271E): as the sequence (Q9NYD6 254-340) above, with K18E counted along it
Chain of MSX2 (Homo sapiens, UniProt P35548 130-214) (P35548 130-214): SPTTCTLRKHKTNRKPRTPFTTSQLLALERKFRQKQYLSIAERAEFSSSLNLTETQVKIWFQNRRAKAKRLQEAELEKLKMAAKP
Chain of ALX3 (Homo sapiens, UniProt O95076 139-225) (O95076 139-225): as the sequence (O95076 139-225 N203Q) above, with Q65N counted along it
Chain of MSX2 (Homo sapiens, UniProt P35548 130-214, F161Y) (P35548 130-214 F161Y): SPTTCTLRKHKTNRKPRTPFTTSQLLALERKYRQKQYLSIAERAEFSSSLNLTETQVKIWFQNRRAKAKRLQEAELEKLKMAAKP
Chain of ALX3 (Homo sapiens, UniProt O95076 139-225, N203S) (O95076 139-225 N203S): as the sequence (O95076 139-225 N203Q) above, with Q65S counted along it
Chain of HOXB9 (Homo sapiens, UniProt P17482 171-250) (P17482 171-250): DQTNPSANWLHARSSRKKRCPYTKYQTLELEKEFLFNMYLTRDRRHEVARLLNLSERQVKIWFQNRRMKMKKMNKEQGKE

With CGAACCGC, the binding signal is 7.29 upbm affinity estimate (log intensity, higher = more binding, comparable within an allelic series) in the assay with SHOX [1]; 9.29 upbm affinity estimate (log intensity, higher = more binding, comparable within an allelic series) with PRRX1 [2]; 7.2 upbm affinity estimate (log intensity, higher = more binding, comparable within an allelic series) in the assay with SHOX [3]; 9.38 upbm affinity estimate (log intensity, higher = more binding, comparable within an allelic series) with PRRX1 [4].
For the sequence ACTGGGGG, the binding signal with SHOX [1] is 7.05 upbm affinity estimate (log intensity, higher = more binding, comparable within an allelic series); with PAX4 [5], 8.98 upbm affinity estimate (log intensity, higher = more binding, comparable within an allelic series); with PAX4 [6], 9.06 upbm affinity estimate (log intensity, higher = more binding, comparable within an allelic series); with MSX2 [7], 9.43 upbm affinity estimate (log intensity, higher = more binding, comparable within an allelic series); with ALX1 [8], 6.32 upbm affinity estimate (log intensity, higher = more binding, comparable within an allelic series); in the assay with PAX4 [9], 9.22 upbm affinity estimate (log intensity, higher = more binding, comparable within an allelic series). The binding signal with PITX2 is 7.95 upbm affinity estimate (log intensity, higher = more binding, comparable within an allelic series); with SHOX [3], 7.08 upbm affinity estimate (log intensity, higher = more binding, comparable within an allelic series); in the assay with ALX1 [10] it was 6.52 upbm affinity estimate (log intensity, higher = more binding, comparable within an allelic series); with PAX4 [11], 9.12 upbm affinity estimate (log intensity, higher = more binding, comparable within an allelic series); in the assay with MSX2 [12], 9.41 upbm affinity estimate (log intensity, higher = more binding, comparable within an allelic series); with PAX4 [13], 9.07 upbm affinity estimate (log intensity, higher = more binding, comparable within an allelic series). Also, the binding signal in the assay with MSX2 [14] was 9.45 upbm affinity estimate (log intensity, higher = more binding, comparable within an allelic series); with PAX4 [15], 9.15 upbm affinity estimate (log intensity, higher = more binding, comparable within an allelic series); with ALX1 [16], 6.23 upbm affinity estimate (log intensity, higher = more binding, comparable within an allelic series).
With AATAATAC, the binding signal is 9.32 upbm affinity estimate (log intensity, higher = more binding, comparable within an allelic series) with SHOX [1]; 10.6 upbm affinity estimate (log intensity, higher = more binding, comparable within an allelic series) with PRRX1 [2]; 10.3 upbm affinity estimate (log intensity, higher = more binding, comparable within an allelic series) in the assay with ALX3 [17]; 12.3 upbm affinity estimate (log intensity, higher = more binding, comparable within an allelic series) with PRRX1 [4].
As for GGCGCGAA, the binding signal in the assay with SHOX [1] is 7.15 upbm affinity estimate (log intensity, higher = more binding, comparable within an allelic series); with HOXC10 [18], 10.1 upbm affinity estimate (log intensity, higher = more binding, comparable within an allelic series); with SHOX [3], 7.19 upbm affinity estimate (log intensity, higher = more binding, comparable within an allelic series); with HOXC10 [19] it was 10.1 upbm affinity estimate (log intensity, higher = more binding, comparable within an allelic series).
GCAAATTA: the binding signal is 11.6 upbm affinity estimate (log intensity, higher = more binding, comparable within an allelic series) in the assay with SHOX [1]; 11.6 upbm affinity estimate (log intensity, higher = more binding, comparable within an allelic series) with PAX4 [5]; 12.1 upbm affinity estimate (log intensity, higher = more binding, comparable within an allelic series) with PAX4 [6]; 11.2 upbm affinity estimate (log intensity, higher = more binding, comparable within an allelic series) with ALX1 [8]; 11.9 upbm affinity estimate (log intensity, higher = more binding, comparable within an allelic series) in the assay with PAX4 [9]; 8.89 upbm affinity estimate (log intensity, higher = more binding, comparable within an allelic series) with SHOX [3]. Besides, the binding signal with ALX1 [10] is 10.8 upbm affinity estimate (log intensity, higher = more binding, comparable within an allelic series); in the assay with PAX4 [11], 10.3 upbm affinity estimate (log intensity, higher = more binding, comparable within an allelic series); with PAX4 [13] it was 10.8 upbm affinity estimate (log intensity, higher = more binding, comparable within an allelic series); with PAX4 [15], 10.8 upbm affinity estimate (log intensity, higher = more binding, comparable within an allelic series); with ALX1 [16] it was 12 upbm affinity estimate (log intensity, higher = more binding, comparable within an allelic series).
On to GCCTGCCC, for which the binding signal in the assay with SHOX [1] is 7.04 upbm affinity estimate (log intensity, higher = more binding, comparable within an allelic series); with HOXC10 [18], 10.1 upbm affinity estimate (log intensity, higher = more binding, comparable within an allelic series); with ALX1 [8] it was 6.56 upbm affinity estimate (log intensity, higher = more binding, comparable within an allelic series); in the assay with ALX3 [20], 7.64 upbm affinity estimate (log intensity, higher = more binding, comparable within an allelic series); in the assay with SHOX [3] it was 7.13 upbm affinity estimate (log intensity, higher = more binding, comparable within an allelic series); in the assay with ALX1 [10], 6.58 upbm affinity estimate (log intensity, higher = more binding, comparable within an allelic series). Besides, the binding signal is 10 upbm affinity estimate (log intensity, higher = more binding, comparable within an allelic series) with HOXC10 [19]; 7.67 upbm affinity estimate (log intensity, higher = more binding, comparable within an allelic series) with ALX3 [17]; 7.69 upbm affinity estimate (log intensity, higher = more binding, comparable within an allelic series) with ALX3 [21]; 7.69 upbm affinity estimate (log intensity, higher = more binding, comparable within an allelic series) in the assay with ALX3 [22]; 6.62 upbm affinity estimate (log intensity, higher = more binding, comparable within an allelic series) with ALX1 [16]; 7.72 upbm affinity estimate (log intensity, higher = more binding, comparable within an allelic series) with ALX3 [23].
For the sequence GTACAATA, the binding signal was 8.08 upbm affinity estimate (log intensity, higher = more binding, comparable within an allelic series) in the assay with SHOX [1]; 9.8 upbm affinity estimate (log intensity, higher = more binding, comparable within an allelic series) with HOXB9 [24]; 9.79 upbm affinity estimate (log intensity, higher = more binding, comparable within an allelic series) with HOXB9 [25].
Consider CAAGCTTG, for which the binding signal is 7.28 upbm affinity estimate (log intensity, higher = more binding, comparable within an allelic series) in the assay with SHOX [1]; 9.71 upbm affinity estimate (log intensity, higher = more binding, comparable within an allelic series) in the assay with MSX2 [7]; 7.33 upbm affinity estimate (log intensity, higher = more binding, comparable within an allelic series) with SHOX [3]; 9.69 upbm affinity estimate (log intensity, higher = more binding, comparable within an allelic series) with MSX2 [12]; 9.69 upbm affinity estimate (log intensity, higher = more binding, comparable within an allelic series) with MSX2 [14].
